The values below come from the supplement of paper PMC5641865, “A screen for kinase inhibitors identifies antimicrobial imidazopyridine aminofurazans as specific inhibitors of the Listeria monocytogenes PASTA kinase PrkA” (The Journal of Biological Chemistry, 2017).

Each structure is given as a SMILES string. ± gives the standard deviation of the averaged measurements.
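Note: End-point A600 read in BHI broth at 37 °C with 2% DMSO, inhibition computed as (1 − OD with compound plus ceftriaxone ÷ OD with ceftriaxone only) × 100.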

This assay deals with Listeria monocytogenes 10403S. Kind of assay: growth inhibition relative to ceftriaxone-alone control; higher = stronger potentiation of ceftriaxone growth inhibition. The conditions noted are these: 10 µM; ceftriaxone 1 ug/ml; 12 h.
Regarding `CC(C)=Cc1cccc2c1/C(=N/Nc1ccc(S(N)(=O)=O)cc1)C(=O)N2`, the growth inhibition was -2.72 ± 0.38%.
Consider `COc1cc2nccc(Oc3ccc(NC(=O)C4(C(=O)Nc5ccc(F)cc5)CC4)cc3)c2cc1OC` [XL-184 (Cabozantinib)], for which the growth inhibition was 30.5 ± 5.4%.
Regarding `Nc1cc(C(F)(F)F)c(-c2cc(N3CCOCC3)nc(N3CCOCC3)n2)cn1`, the growth inhibition worked out at 47 ± 35%.
Take `NS(=O)(=O)c1ccc(-c2cc3ccncc3cc2OCc2ccccc2)cc1`: the growth inhibition was -3.99 ± 6.9%.
The result for `CCn1c(-c2nonc2N)nc2ccncc21` reads -0.136 ± 1.1%; that for `COc1cc(/C=N/Nc2ncnc3[nH]ncc23)ccc1O`, 6.52 ± 10%; that for `CS(=O)(=O)CCNCc1nc(-c2ccc3ncnc(Nc4ccc(F)c(Cl)c4)c3c2)cs1`, 1.67 ± 6.4%.
For `Cc1cc(Nc2cc(CN3CCOCC3)c3nc(C)c(Cc4ccc(Cl)cc4F)n3n2)n[nH]1`, the growth inhibition is 12 ± 6.8%.
For the compound `CC(C)c1ccc(-c2cc(-c3c[nH]nc3-c3ccccn3)ccn2)cc1`, the growth inhibition is -6.81 ± 3%.
The value for `Cc1ccc(F)c(NC(=O)Nc2ccc(-c3cccc4[nH]nc(N)c34)cc2)c1` [Linifanib (ABT-869)] was 29.9 ± 19%; that for `Nc1nc(N)c2nc(-c3cccc(O)c3)c(-c3cccc(O)c3)nc2n1` was 63 ± 19%.
The result for `Nc1nccc(-c2c(-c3ccc(F)cc3)ncn2C2CCNCC2)n1` reads 2.49 ± 6.8%; that for `COc1cc2nccc(Oc3ccc(NC(=O)NC4CC4)c(Cl)c3)c2cc1C(N)=O` [E7080 (Lenvatinib)], 5.83 ± 14%.
As to `Cc1ccc(NC(=O)c2ccc(CN3CCN(C)CC3)cc2)cc1Nc1nccc(-c2cccnc2)n1` [Imatinib (Gleevec)], the growth inhibition worked out at 16.3 ± 4.7%.
Turning to `Nc1nccc(Oc2ccc(NC(=O)c3c[nH]cc(-c4ccc(F)cc4)c3=O)cc2F)c1Cl`, the growth inhibition is 1.11 ± 36%.
The result for `Nc1nc(N)c2nc(-c3cccc(O)c3)cnc2n1` reads 8.99 ± 4.4%.
The value for `COc1cc(C=NNc2ncnc3c2cnn3Cc2ccccc2)ccc1O` was -10.8 ± 3.7%; that for `CN(C)Cc1cccc(N/C(=C2\C(=O)Nc3cc(C(N)=O)ccc32)c2ccccc2)c1` was 8.63 ± 3.3%; that for `COC(=O)Nc1nc2cc(Oc3cccc(NC(=O)Nc4cc(C(F)(F)F)ccc4F)c3)ccc2[nH]1` was -5.06 ± 1.8%.
In the case of `Cc1ccc(NC(=O)c2ccc(CN3CCN(C)CC3)cc2)cc1Nc1nc(-c2cccnc2)cs1` [Masitinib (AB1010)], the growth inhibition was found to be 36.7 ± 26%.
As for `O=C1Nc2ccc(C(=O)c3ccco3)cc2C1=Cc1cc(Cl)c(O)c(Cl)c1`, the growth inhibition worked out at 13.9 ± 4.5%.
On to `CCS(=O)(=O)Nc1ccc2c(c1)/C(=C(/Nc1ccc(CN3CCCCC3)cc1)c1ccccc1)C(=O)N2` [Hesperadin], for which the growth inhibition amounted to 19.3 ± 11%.
The value for `COc1ccc(-c2nn3ncccc3c2-c2ccnc(Nc3ccc4c(c3)OCCO4)n2)cc1` was -7.96 ± 4.1%.
The value for `Cc1nc(N)sc1-c1ccnc(Nc2ccc(N3CCOCC3)cc2)n1` was -5.25 ± 7.3%; that for `Nc1nc(Nc2ccc(S(N)(=O)=O)cc2)nn1C(=O)c1c(F)cccc1F` was 27.6 ± 6.5%; that for `C[C@H](NC(=O)/C(C#N)=C/c1cccc(Br)n1)c1ccccc1` was 99 ± 0.21%.
The result for `COc1cccc(-n2ncc3c(N/N=C/c4ccc(C(=O)NCCN(C)C)cc4)ncnc32)c1` reads 0.231 ± 2.8%; that for `O=C(NOCC(O)CO)c1cc(Br)c(F)c(F)c1Nc1ccc(I)cc1F` (stereo not drawn), 100 ± 5.2%; that for `COc1cc(N2CCC(N3CCN(C)CC3)CC2)ccc1Nc1ncc(Cl)c(Nc2ccccc2S(=O)(=O)C(C)C)n1`, 79.1 ± 24%.
For `NC(=O)c1sc(-n2cnc3ccccc32)cc1OCc1ccccc1Br`, the growth inhibition was -4.4 ± 0.65%.
On to `O=C(Nc1n[nH]c2nc(-c3ccc(O)cc3)c(Br)cc12)C1CC1`, for which the growth inhibition is -9.15 ± 4.2%.
On to `Fc1ccc(-c2ncn(CCCN3CCOCC3)c2-c2ccncc2)cc1`, for which the growth inhibition stood at 1.14 ± 3.2%.
Turning to `NC(=O)Cc1ccccc1Oc1nccc(-c2c(-c3ccc(F)cc3)ncn2C2CCNCC2)n1`, the growth inhibition is -2.82 ± 0.75%.
In the case of `CN1CCN(C(=O)c2ccc(NC(=O)Nc3ccc(N(C)c4ccnc(Nc5ccc(CS(C)(=O)=O)cc5)n4)cc3)cc2)CC1`, the growth inhibition was -5.87 ± 3.3%.
Regarding `O=c1c(O)c(-c2ccc(O)c(O)c2)oc2cc(O)cc(O)c12` [Quercetin (Sophoretin)], the growth inhibition was 20.4 ± 13%.
The value for `CCn1c(-c2nonc2N)nc2cncc(C(=O)NCCNC)c21` was -6.44 ± 0.39%.
Regarding `CCn1cc(-c2ccnc3[nH]ccc23)c(-c2cccc(NC(=O)Nc3ccc(OCc4ccccc4)cc3)c2)n1`, the growth inhibition was -0.807 ± 2.3%.
The value for `CC[C@@H]1C(=O)N(C)c2cnc(Nc3ccc(C(=O)NC4CCN(C)CC4)cc3OC)nc2N1C1CCCC1` was 41.8 ± 45%.
